Records with an inconclusive call do not appear. Active and inactive are the calls of the source. The calls were made as follows: active = hit-call score of the fitted dose curve at least 0.9, where 1 is the maximum; inconclusive = response in the unintended direction; inactive = score below 0.9.
How the values were obtained:
[1] = ACEA_AR_agonist_AUC_viability: ACEA Biosciences xCELLigence Real-Time Cell Analysis on Androgen Receptor Agonism for Viability (AID 2283775);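 as to AC50: viability read 80 hours after compound addition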
In short: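 Viability endpoint from xCELLigence impedance in 22Rv1 prostate cells at 80 h. Eight-point series, 100 uM maximum final.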

[2] = ACEA_AR_antagonist_AUC_viability: ACEA Biosciences xCELLigence Real-Time Cell Analysis on Androgen Receptor Antagonism for Viability (AID 2283776);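 also: 22Rv1 human prostate cancer cells growing on impedance electrode plates; area under impedance growth curve at 80 h after dosing as viability; hits lower the growth signal relative to DMSO meaning cytotoxicity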
In short: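 Viability endpoint from label-free cell-index monitoring: 22Rv1 cultures treated with an eight-point 1:4 dilution series starting at 100 uM final, AUC at 80 h fitted against DMSO.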

[3] = ACEA_ER_AUC_viability: ACEA Biosciences xCELLigence Real-Time Cell Analysis on Estrogen Receptor Agonism for Viability (AID 2283782);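 also: hit means loss of impedance signal meaning reduced cell growth or viability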
In short: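 Read-out: real-time electrical impedance (RT-CES) area under curve, loss of signal taken as reduced viability, normalized to DMSO baseline. T-47D cells, charcoal-stripped serum medium, compounds up to 100 uM final, continuous exposure, 80 h.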

[4] = target: zebrafish Estrogen Receptor (ESR1), esr1 (gene 259252) (UniProt P57717); experiment: ATG_zfER1_XSP1: Attagene TRANS-FACTORIAL Multi-Species (XSP1) HepG2 Assay for zebrafish Estrogen Receptor (ESR1) (AID 2283772)
In short: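 Reporter mRNA induction, gauged via RT-PCR/capillary electrophoresis fluorescence relative to DMSO controls, in HepG2 cells transiently carrying GAL4-UAS reporter units; 24 h dosing.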

[5] = test system: zebrafish Estrogen Receptor (ESR2B), gene 317733; experiment: ATG_zfER2b_XSP1: Attagene TRANS-FACTORIAL Multi-Species (XSP1) HepG2 Assay for zebrafish Estrogen Receptor (ESR2B) (AID 2283773)
In short: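 Multiplexed TRANS format in transfected HepG2 liver cells, chimeric NR-Gal4 from zebrafish ESR2B. 24 h dosing; medium contains 3 nM 6-alpha-fluorotestosterone. mRNA induction by RT-PCR/CE, positive direction vs DMSO.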

[6] = test system: frog Estrogen Receptor (ESR2), gene 100174814; experiment: ATG_frER2_XSP1: Attagene TRANS-FACTORIAL Multi-Species (XSP1) HepG2 Assay for frog Estrogen Receptor (ESR2) (AID 2283774)
In short: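 HepG2, transient MRTU transfection (GAL4-UAS reporters, exogenous NR-Gal4 chimeras); 24 h compound exposure; 3 nM 6α-fluorotestosterone co-added; total RNA → RT-PCR → 6-FAM primer extension → HpaI → CE. Positive direction vs DMSO.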

[7] = test system: frog Estrogen Receptor (ESR1), gene 398734; experiment: ATG_frER1_XSP1: Attagene TRANS-FACTORIAL Multi-Species (XSP1) HepG2 Assay for frog Estrogen Receptor (ESR1) (AID 2283777)
In short: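 Transient MRTU transfection, HepG2 (human liver); 24 h dosing, 3 nM 6α-fluorotestosterone co-added; RNA → RT-PCR → 6-FAM labeling → CE; upward activity vs DMSO.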

[8] = test system: zebrafish Estrogen Receptor (ESR2A), gene 317734; experiment: ATG_zfER2a_XSP1: Attagene TRANS-FACTORIAL Multi-Species (XSP1) HepG2 Assay for zebrafish Estrogen Receptor (ESR2A) (AID 2283778)
In short: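 Transient transfection of HepG2 (human liver) with MRTU constructs; chemical dosing for 24 h; medium contained 3 nM 6-alpha-fluorotestosterone to partly stimulate AR. RT-PCR/CE fluorescence of reporter transcripts; positive direction vs DMSO.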

[9] = target: chicken Estrogen Receptor (ESR1), ESR1 (gene 396099) (UniProt P06212); experiment: ATG_chERa_XSP1: Attagene TRANS-FACTORIAL Multi-Species (XSP1) HepG2 Assay for chicken Estrogen Receptor (ESR1) (AID 2283779)
In short: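 Read-out: fluorescent reporter mRNA fragments resolved by capillary electrophoresis after RT-PCR and HpaI digestion. Transfected HepG2 cells carried chimeric NR-Gal4 constructs, were dosed 24 h with 3 nM 6-alpha-fluorotestosterone added, and activity was fitted upward relative to DMSO.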

[10] = target: Estrogen receptor (Homo sapiens) (UniProt P03372); experiment: ATG_hERa_XSP1: Attagene TRANS-FACTORIAL Multi-Species (XSP1) HepG2 Assay for human Estrogen Receptor (ESR1) (AID 2283780)
In short: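 Reporter transcripts from multiplexed GAL4-UAS units driven by NR-Gal4 chimeras in transiently transfected HepG2 were measured by RT-PCR with capillary electrophoresis 24 h post-dose, with 3 nM 6-alpha-fluorotestosterone present; gain-of-signal relative to DMSO.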

[11] = test system: turtle Estrogen Receptor (ESR1), gene 101933533; experiment: ATG_trERa_XSP1: Attagene TRANS-FACTORIAL Multi-Species (XSP1) HepG2 Assay for turtle Estrogen Receptor (ESR1) (AID 2283781)
In short: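 Transfect HepG2 with reporter units → dose chemical 24 h (medium has 3 nM 6-alpha-fluorotestosterone) → isolate RNA, RT-PCR → FAM primer extension, HpaI digest → capillary electrophoresis; gain of signal vs DMSO.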

[12] = test system: turtle Androgen Receptor (AR), gene 101947425; experiment: ATG_trAR_XSP1: Attagene TRANS-FACTORIAL Multi-Species (XSP1) HepG2 Assay for turtle Androgen Receptor (AR) (AID 2283786)
In short: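 Partial androgen stimulation is provided by 3 nM 6-alpha-fluorotestosterone in a multi-species trans-factorial panel expressing a turtle AR–GAL4 fusion in HepG2. After 24 h, reporter mRNA is measured by RT-PCR and capillary electrophoresis and fitted upward against DMSO.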

[13] = target: GAL4 Transcription Factor (Internal Marker), GAL4 (gene 855828) (UniProt P04386); experiment: ATG_GAL4_XSP1: Attagene TRANS-FACTORIAL Multi-Species (XSP1) HepG2 Assay for GAL4 Transcription Factor (Internal Marker) (AID 2283789)
In short: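 This background-control endpoint measures GAL4-driven reporter mRNA via RT-PCR and capillary electrophoresis of labelled fragments. Transiently transfected HepG2 cells were treated 24 h, with 3 nM 6-alpha-fluorotestosterone included, and gain-of-signal was fitted against DMSO.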

[14] = ATG_M_06_XSP1: Attagene TRANS-FACTORIAL Multi-Species (XSP1) HepG2 Assay for M06 Transcription Factor (Internal Marker) (AID 2283790)
In short: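 This background-control readout tracks M06 reporter mRNA, measured by RT-PCR and capillary electrophoresis. HepG2 cells transiently carrying the GAL4-UAS reporter panel were dosed for 24 h with 3 nM 6-alpha-fluorotestosterone added for partial AR stimulation; increases were scored relative to DMSO.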

[15] = ATG_M_61_XSP1: Attagene TRANS-FACTORIAL Multi-Species (XSP1) HepG2 Assay for M61 Transcription Factor (Internal Marker) (AID 2283797)
In short: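 Background-control readout: reporter transcripts measured by RT-PCR and capillary electrophoresis 24 h after dosing transiently transfected HepG2 multi-reporter cells, with 3 nM 6-alpha-fluorotestosterone present. Fitted in the positive direction relative to DMSO.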

[16] = ATG_M_19_XSP1: Attagene TRANS-FACTORIAL Multi-Species (XSP1) HepG2 Assay for M19 Transcription Factor (Internal Marker) (AID 2283798)
In short: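 Readout is reporter mRNA induction quantified via RT-PCR, 6-FAM labeling, HpaI digestion and capillary electrophoresis, fitted in the positive direction versus DMSO baseline. Transfected HepG2 cells exposed 24 h, medium including 3 nM 6-alpha-fluorotestosterone.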

[17] = ATG_M_32_XSP1: Attagene TRANS-FACTORIAL Multi-Species (XSP1) HepG2 Assay for M32 Transcription Factor (Internal Marker) (AID 2283799)
In short: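 Reporter transcripts from the M32 internal-control unit measured by RT-PCR, FAM labelling, HpaI digestion and capillary electrophoresis after 24 h compound exposure of transfected HepG2, 3 nM 6-alpha-fluorotestosterone included; DMSO baseline, positive-direction fit.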

AR (gene 367) [18] = target: AR (gene 367) (UniProt P10275); experiment: ACEA_AR_antagonist_80hr: ACEA Biosciences xCELLigence Real-Time Cell Analysis on Androgen Receptor Antagonism for Proliferation (AID 2283787);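 also: 22Rv1 human prostate cancer cells with growth followed by electrical impedance; hits lower the impedance growth signal relative to DMSO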
In short: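 Measures real-time proliferation of 22Rv1 prostate cancer cells by electrode impedance at 80 hours after dosing. Test articles ran at eight concentrations (1:4 steps, top 100 uM final) in biological duplicate.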

AR (gene 367) [19] = target: AR (gene 367) (UniProt P10275); experiment: ACEA_AR_agonist_80hr: ACEA Biosciences xCELLigence Real-Time Cell Analysis on Androgen Receptor Agonism for Proliferation (AID 2283783);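 also: hits increase impedance growth signal above DMSO baseline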
In short: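 Impedance (RT-CES) growth signal at 80 h post-dose; 22Rv1 cells, 8-pt 1:4 series, top 100 uM final, DMSO ≤0.5%; duplicate plates; gain-of-signal fit relative to DMSO baseline.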

[20] = STM_H9_NormalizedViability: Cytotoxicity Assessment at 120 hours in the Stemina devTOX quickPredict H9 human embryonic stem cell (hESC)-based Assay (AID 2283784)
In short: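 Here, H9 cells received test compound with daily medium renewal. Each plate included methotrexate references (1uM, 5 nM), 0.1% DMSO and media blanks; CellTiter-Fluor RFU was normalized to DMSO.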

Sequence of AR (gene 367) (P10275 whole entry, looked up): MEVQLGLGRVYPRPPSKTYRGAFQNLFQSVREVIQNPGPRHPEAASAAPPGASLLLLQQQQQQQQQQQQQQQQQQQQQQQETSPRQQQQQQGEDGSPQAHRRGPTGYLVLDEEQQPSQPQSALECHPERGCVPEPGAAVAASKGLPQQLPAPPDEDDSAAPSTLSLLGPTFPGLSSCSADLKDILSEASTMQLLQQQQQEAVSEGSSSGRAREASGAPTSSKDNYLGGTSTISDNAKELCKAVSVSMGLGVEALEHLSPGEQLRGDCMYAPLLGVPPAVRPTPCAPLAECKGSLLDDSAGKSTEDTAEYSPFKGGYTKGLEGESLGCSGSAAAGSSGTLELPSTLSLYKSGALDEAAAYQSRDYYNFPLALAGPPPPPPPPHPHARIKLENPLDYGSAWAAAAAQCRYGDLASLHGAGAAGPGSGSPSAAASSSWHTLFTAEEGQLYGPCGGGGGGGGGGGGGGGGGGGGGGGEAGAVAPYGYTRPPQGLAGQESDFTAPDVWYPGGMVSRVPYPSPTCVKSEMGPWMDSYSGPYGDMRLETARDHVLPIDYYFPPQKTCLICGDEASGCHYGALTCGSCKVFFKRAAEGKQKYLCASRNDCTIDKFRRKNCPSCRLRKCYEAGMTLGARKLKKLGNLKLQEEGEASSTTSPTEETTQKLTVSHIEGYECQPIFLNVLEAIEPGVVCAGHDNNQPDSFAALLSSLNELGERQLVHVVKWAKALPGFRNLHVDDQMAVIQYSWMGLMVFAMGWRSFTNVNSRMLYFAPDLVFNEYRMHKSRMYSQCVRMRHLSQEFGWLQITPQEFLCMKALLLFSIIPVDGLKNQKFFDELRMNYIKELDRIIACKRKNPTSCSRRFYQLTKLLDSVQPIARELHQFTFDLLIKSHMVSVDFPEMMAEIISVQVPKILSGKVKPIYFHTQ
Sequence of Estrogen receptor (Homo sapiens) (P03372 whole entry, looked up, the tested form may be a part): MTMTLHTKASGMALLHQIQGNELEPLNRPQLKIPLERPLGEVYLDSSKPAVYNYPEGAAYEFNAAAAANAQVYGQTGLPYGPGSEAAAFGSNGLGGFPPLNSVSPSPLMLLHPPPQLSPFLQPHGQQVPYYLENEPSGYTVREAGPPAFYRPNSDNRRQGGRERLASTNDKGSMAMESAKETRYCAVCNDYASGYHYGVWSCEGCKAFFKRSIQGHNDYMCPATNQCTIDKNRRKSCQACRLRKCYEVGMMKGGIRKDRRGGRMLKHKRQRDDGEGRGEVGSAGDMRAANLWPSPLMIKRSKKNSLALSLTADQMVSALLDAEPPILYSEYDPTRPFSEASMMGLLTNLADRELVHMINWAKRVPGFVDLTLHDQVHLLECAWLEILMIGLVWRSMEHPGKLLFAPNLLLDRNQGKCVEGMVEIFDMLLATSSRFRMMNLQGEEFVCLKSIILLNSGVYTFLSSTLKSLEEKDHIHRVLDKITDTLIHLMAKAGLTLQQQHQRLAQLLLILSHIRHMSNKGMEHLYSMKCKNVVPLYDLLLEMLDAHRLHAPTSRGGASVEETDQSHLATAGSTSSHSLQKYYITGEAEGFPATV
Sequence of GAL4 Transcription Factor (Internal Marker), GAL4 (gene 855828) (P04386 whole entry, looked up, the tested form may be a part): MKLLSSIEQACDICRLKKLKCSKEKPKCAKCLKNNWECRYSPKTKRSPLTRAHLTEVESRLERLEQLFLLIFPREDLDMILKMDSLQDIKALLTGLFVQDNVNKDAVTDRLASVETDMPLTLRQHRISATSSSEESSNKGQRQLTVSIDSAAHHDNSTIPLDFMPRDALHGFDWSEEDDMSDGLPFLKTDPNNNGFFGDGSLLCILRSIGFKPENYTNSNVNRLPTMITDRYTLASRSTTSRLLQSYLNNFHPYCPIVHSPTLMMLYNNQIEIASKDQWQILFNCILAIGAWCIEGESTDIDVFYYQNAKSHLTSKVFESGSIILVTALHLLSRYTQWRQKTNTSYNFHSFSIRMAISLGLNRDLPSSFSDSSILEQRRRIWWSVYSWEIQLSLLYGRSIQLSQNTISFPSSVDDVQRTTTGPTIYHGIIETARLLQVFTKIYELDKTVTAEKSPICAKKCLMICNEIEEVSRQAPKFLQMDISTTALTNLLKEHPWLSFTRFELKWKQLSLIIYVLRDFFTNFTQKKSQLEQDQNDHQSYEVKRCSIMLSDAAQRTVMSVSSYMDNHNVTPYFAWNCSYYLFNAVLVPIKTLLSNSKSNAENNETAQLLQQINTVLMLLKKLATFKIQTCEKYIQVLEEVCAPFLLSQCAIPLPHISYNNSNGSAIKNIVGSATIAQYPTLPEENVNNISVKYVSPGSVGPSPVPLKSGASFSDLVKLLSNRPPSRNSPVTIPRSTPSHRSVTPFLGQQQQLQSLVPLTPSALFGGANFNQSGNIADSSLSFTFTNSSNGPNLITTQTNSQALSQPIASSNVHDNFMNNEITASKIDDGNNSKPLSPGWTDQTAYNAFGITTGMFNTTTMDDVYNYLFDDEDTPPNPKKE
Sequence of zebrafish Estrogen Receptor (ESR1), esr1 (gene 259252) (P57717 whole entry, looked up, the tested form may be a part): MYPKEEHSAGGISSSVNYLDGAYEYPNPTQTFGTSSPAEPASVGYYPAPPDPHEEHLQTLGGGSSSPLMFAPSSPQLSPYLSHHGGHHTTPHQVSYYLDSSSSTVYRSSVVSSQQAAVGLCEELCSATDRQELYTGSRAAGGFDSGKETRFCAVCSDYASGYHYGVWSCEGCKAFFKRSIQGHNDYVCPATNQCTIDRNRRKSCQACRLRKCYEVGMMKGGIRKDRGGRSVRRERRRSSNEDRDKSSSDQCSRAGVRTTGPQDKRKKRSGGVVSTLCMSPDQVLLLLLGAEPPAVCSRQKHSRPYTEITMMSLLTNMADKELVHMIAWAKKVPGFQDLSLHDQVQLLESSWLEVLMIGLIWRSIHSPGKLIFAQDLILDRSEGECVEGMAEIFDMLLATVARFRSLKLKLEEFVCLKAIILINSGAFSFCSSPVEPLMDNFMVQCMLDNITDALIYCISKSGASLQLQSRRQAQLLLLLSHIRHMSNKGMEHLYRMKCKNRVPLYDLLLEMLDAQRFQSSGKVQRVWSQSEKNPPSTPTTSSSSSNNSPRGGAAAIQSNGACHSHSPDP
Sequence of chicken Estrogen Receptor (ESR1), ESR1 (gene 396099) (P06212 whole entry, looked up, the tested form may be a part): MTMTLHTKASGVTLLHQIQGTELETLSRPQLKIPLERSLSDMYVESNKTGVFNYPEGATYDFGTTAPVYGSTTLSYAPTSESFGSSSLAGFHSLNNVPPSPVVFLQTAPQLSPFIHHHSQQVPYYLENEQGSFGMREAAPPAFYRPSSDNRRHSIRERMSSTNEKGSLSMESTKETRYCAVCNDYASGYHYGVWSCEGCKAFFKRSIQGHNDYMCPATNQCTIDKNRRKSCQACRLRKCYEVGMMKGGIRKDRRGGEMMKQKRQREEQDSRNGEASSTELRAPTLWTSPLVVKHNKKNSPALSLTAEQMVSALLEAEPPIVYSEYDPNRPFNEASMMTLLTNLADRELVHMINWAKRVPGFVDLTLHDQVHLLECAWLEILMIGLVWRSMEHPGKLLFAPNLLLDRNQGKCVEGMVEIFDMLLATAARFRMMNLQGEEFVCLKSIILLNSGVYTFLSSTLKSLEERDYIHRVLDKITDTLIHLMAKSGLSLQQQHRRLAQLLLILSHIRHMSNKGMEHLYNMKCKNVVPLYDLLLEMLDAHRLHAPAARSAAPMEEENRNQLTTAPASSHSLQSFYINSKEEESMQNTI

CCOC(OCC)OCC
outcome [1]: inactive | outcome [2]: inactive | outcome [3]: inactive

N#Cc1ccccc1O
outcome [1]: inactive | outcome [2]: inactive

CC(C)(C)c1cc(CCC(=O)OCC(COC(=O)CCc2cc(C(C)(C)C)c(O)c(C(C)(C)C)c2)(COC(=O)CCc2cc(C(C)(C)C)c(O)c(C(C)(C)C)c2)COC(=O)CCc2cc(C(C)(C)C)c(O)c(C(C)(C)C)c2)cc(C(C)(C)C)c1O
outcome [2]: inactive

O=C(c1ccccc1)c1ccc(O)cc1O
AC50 [4]: 4.2 µM (active) | AC50 [5]: 2.7 µM (active) | AC50 [6]: 1.05 µM (active) | AC50 [7]: 0.652 µM (active) | AC50 [8]: 1.65 µM (active) | AC50 [9]: 1.55 µM (active) | AC50 [10]: 3.15 µM (active) | AC50 [11]: 2.24 µM (active) | outcome [12]: inactive | outcome [13]: inactive | outcome [14]: inactive | outcome [15]: inactive | outcome [16]: inactive | outcome [17]: inactive

CCCCCCCCCCCCC[N+](C)(C)Cc1ccccc1
AC50 [1]: 2.99 µM (active) | AC50 [2]: 3.31 µM (active) | AC50 [3]: 7.37 µM (active) | AC50 (AR (gene 367) [18]): 4.67 µM (active)

CCC(=O)OC(C)c1ccccc1 (stereo not given)
AC50 [3]: 79.9 µM (active)

COCCOCCC[Si](C)(O[Si](C)(C)C)O[Si](C)(C)C
outcome [1]: inactive | outcome [2]: inactive | AC50 [3]: 79.6 µM (active) | outcome (AR (gene 367) [19]): inactive

CN(C(=O)C(F)(F)C(F)(F)C(F)(F)F)[Si](C)(C)C
outcome [3]: inactive

CC(C)OC=O
outcome [1]: inactive

CC(C)(C)c1cc(Cc2cc(C(C)(C)C)c(O)c(C(C)(C)C)c2)cc(C(C)(C)C)c1O
outcome [1]: inactive | outcome [2]: inactive

CCOC(=O)C1CC(=O)C(=C(O)C2CC2)C(=O)C1 (stereo not given)
outcome [1]: inactive | outcome [2]: inactive

CCC/C=C/CO
outcome [3]: inactive

CCN=C1C=CC(=C(c2ccc(N(CC)CC)cc2)c2ccc(N(CC)CC)cc2)c2ccccc21
outcome [1]: inactive | AC50 [2]: 0.134 µM (active) | AC50 [3]: 5.37 µM (active) | AC50 [20]: 0.165 µM (active) | AC50 (AR (gene 367) [18]): 0.131 µM (active)

O=C1C=CC(=O)N1c1ccccc1
outcome [1]: inactive | outcome [2]: inactive | outcome [3]: inactive | outcome (AR (gene 367) [18]): inactive

O=C1C=CC(=O)N1c1ccc(Cc2ccc(N3C(=O)C=CC3=O)cc2)cc1
AC50 [3]: 25.1 µM (active)

N#CCCOCCC#N
outcome [3]: inactive

CC(C)Nc1ccc(NC(C)C)c2c1C(=O)c1ccccc1C2=O
outcome [1]: inactive | outcome [2]: inactive

CC(=O)CCC(C)C
outcome [1]: inactive

CCOC(=O)CCC(C)=O
outcome [3]: inactive

CCCCCCCCCc1ccc(OCCO)cc1
AC50 [1]: 9.26 µM (active) | AC50 [2]: 14.2 µM (active) | AC50 [3]: 35.2 µM (active) | AC50 (AR (gene 367) [18]): 16.6 µM (active)
